Eight molecules from PubChem BioAssay (Tox21) can be followed below.

Values without a mark were called inactive. Records with an inconclusive call do not appear. Calls of active or inactive are those of the source. Unless noted, calls follow the shape of the full dose curve.

A short description of assay [1]: Nuclear factor erythroid 2-related factor 2/antioxidant responsive element (Nrf2/ARE) small molecule agonists: qHTS cell viability counter screen in human keratinocytes (AID 1919968; active = well fitted curve in the direction sought with a large enough effect in the repeat runs; an effect the other way counts as inactive or inconclusive; also: nearly all actives have a fitted effect of over 55% in size). Summed up: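 Cytotoxicity was multiplexed with the Nrf2/ARE luciferase assay in the same wells. Stably transfected HaCaT keratinocytes were treated with test compounds for 23 h at 37 C. Cell viability was then measured by CellTiter-Fluor fluorescence.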
For orientation: In qHTS, concentration-response curves come from the screen itself.

Assay [2] addresses Gonadotropin-releasing hormone receptor (Homo sapiens) (UniProt P30968). Kind of assay: Human gonadotropin-releasing hormone receptor (GnRHR) small molecule agonists, calcium flux assay in GnRHR-HEK293 cells (AID 1920063). Also: nearly all actives have a fitted effect of over 35% in size. Summed up: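 Agonist activity was measured as intracellular calcium flux in HEK293 cells engineered to stably express human GnRHR. After dye loading for 1 hour at 37 C, compounds in DMSO were added and fluorescence was followed for 3 minutes.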
For orientation: Calcium assays in cells follow changes in intracellular calcium, usually with a dye or a luminescent sensor.

Assay [3] concerns the target KiSS-1 receptor (Homo sapiens) (UniProt Q969F8). Kind of assay: Human kisspeptin (KISS1R) small molecule agonists, calcium flux assay in KISS1R-HEK293 cells (AID 1920064; active = well fitted curve in the direction sought with a large enough effect in the repeat runs; an effect the other way counts as inactive or inconclusive). Summed up:
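Agonist activity is monitored as intracellular calcium rise in engineered HEK293 cells carrying human KISS1R. Cells are dye-loaded for 1 h at 37 C before compound addition, and fluorescence is recorded for 3 min.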

Assay [4] is described as follows: G protein-coupled receptor (GPCR) small molecule agonists, calcium flux assay: HEK293 wild type cell line counter screen (AID 1920065). Put shortly: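 Seed cells, incubate 18 h (37 C, 5% CO2); add calcium dye, 1 h at 37 C; pin-transfer compounds, ATP control or DMSO; read fluorescence 480/540 nm each second for 3 min.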
Assay [5] can be described thus: p53 small molecule agonists, cell-based qHTS assay with human liver microsomes (AID 1963577). Summed up:
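p53RE-bla reporter cells were pre-incubated 5 h at 37 C, then treated with compounds plus human liver microsomes (0.5 mg/mL final) and NADPH (0.5 mg/mL final) for 16 h at 37 C. Beta-lactamase activity was read by LiveBLAzer fluorescence after 2 h at room temperature.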

The nature of assay [6]: p53 small molecule agonists, cell-based qHTS assay with rat liver microsomes (AID 1963578). Put shortly: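 p53RE-bla cells were exposed to compounds together with rat liver microsomes (0.5 mg/mL final) and NADPH (0.5 mg/mL final) for 16 h at 37 C, then read by LiveBLAzer beta-lactamase fluorescence after 2 h at room temperature.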
Assay [7] in a line: p53 small molecule agonists, cell-based qHTS assay with human liver microsomes: qHTS cell viability counter screen (AID 1963579). Also: nearly all actives have a fitted effect of over 45% in size. Summed up: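 p53RE-bla cells (4,000/well) were pre-incubated 5 h at 37 C, then given compounds in DMSO plus human liver microsomes (0.5 mg/mL final) and NADPH (0.5 mg/mL final) for 16 h at 37 C. Viability was read by CellTiter-Glo luminescence.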
The nature of assay [8]: p53 small molecule agonists, cell-based qHTS assay with rat liver microsomes: qHTS cell viability counter screen (AID 1963580). Also: nearly all actives have a fitted effect of over 45% in size. Put shortly: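 Cytotoxicity counter screen: intracellular ATP measured by CellTiter-Glo luminescence in the same wells as the beta-lactamase reporter read, on HCT-116 p53RE-bla cells exposed 16 h at 37 C to compounds with rat liver microsomes and NADPH, each 0.5 mg/mL final.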

Assay [9] in a line: p53 small molecule agonists, cell-based qHTS assay: qHTS cell viability counter screen (AID 1963581). Also: nearly all actives have a fitted effect of over 45% in size. Summed up: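 Viability was counter-screened in parallel with the p53 agonist reporter by measuring intracellular ATP luminescence in the same HCT-116 p53RE-bla wells after 16 h compound treatment at 37 C.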
A short description of assay [10]: p53 small molecule agonists, cell-based qHTS assay (AID 1963582; active = well fitted activation curve with a large enough effect in the signal ratio in the repeat runs, not every such curve was filed as active; the % refers to the signal ratio). Summed up:
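Cells carrying a p53-responsive bla reporter are treated with test compounds for 16 h at 37 C; beta-lactamase activity is then detected with LiveBLAzer B/G FRET substrate after 2 h at room temperature.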

Assay [11] addresses 5-hydroxytryptamine receptor 2A (Homo sapiens) (UniProt P28223). Kind of assay: 5-hydroxytryptamine receptor 2A (HTR2A) small molecule antagonists, cell-based qHTS assay (AID 1963586). Also: nearly all actives have a fitted effect of over 45% in size. Also: potency is read from the fitted curve at half-maximal effect. Put shortly: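 CHO cells stably expressing human HTR2A were plated for 18 h at 37 C, then loaded with calcium dye for 1 h. Compounds were preincubated 5 min at room temperature before DOI (4 nM solution) was added. Kinetic fluorescence was read for 3 min.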

Assay [12] has the same target. Kind of assay: 5-hydroxytryptamine receptor 2A (HTR2A) small molecule agonists, cell-based qHTS assay (AID 1963587). Also: nearly all actives have a fitted effect of over 30% in size. Put shortly:
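CHO cells stably expressing human HTR2A, plated 18 h, loaded with calcium dye 1 h at 37 C. Agonist mode: compounds added and intracellular calcium fluorescence recorded kinetically for 2 min at 1 sec intervals.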

Assay [13] has as its target Muscarinic acetylcholine receptor M1 (Homo sapiens) (UniProt P11229). As to the kind of experiment: Cholinergic receptor muscarinic 1 (CHRM1) small molecule antagonists, cell-based qHTS assay (AID 1963588). Also: nearly all actives have a fitted effect of over 40% in size. Summed up:
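Compounds were tested at 15 concentrations in three independent runs. Dye-loaded CHRM1-CHO cells were exposed 5 min at room temperature before stimulation by acetylcholine added at 50nM. Intracellular calcium was read kinetically on FDSS for 3 min.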

Assay [14] shares this target. Kind of assay: Cholinergic receptor muscarinic 1 (CHRM1) small molecule agonists, cell-based qHTS assay (AID 1963589). Also: nearly all actives have a fitted effect of over 35% in size. Put shortly:
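Cells were plated and incubated 18 h at 37 C/5% CO2, loaded with calcium dye for 1 h at 37 C, then treated with compounds in DMSO. Fluorescence was recorded kinetically at 1 sec intervals.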

A short description of assay [15]: cAMP Responsive Elements (CRE) small molecule agonists, cell-based qHTS assay (AID 1963590). Summed up:
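Cells carrying a CRE-driven beta-lactamase reporter (HEK 293T) are seeded, incubated overnight (18 h), and treated with test compounds for 3 h at 37 C; reporter activity is then detected with a FRET substrate after 2 h at room temperature.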

A short description of assay [16]: cAMP Responsive Elements (CRE) small molecule antagonists, cell-based qHTS assay (AID 1963591; active = well fitted inhibition curve with a large enough effect in the signal ratio in the repeat runs, not every such curve was filed as active; the % refers to the signal ratio). Put shortly:
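Cells (CRE-bla HEK 293T, DMEM with 10% dialyzed FBS and 25 mM HEPES) are seeded and incubated 18 h. Compounds are added with NKH477 agonist at 0.25 uM final for 3 h, then FRET substrate for 2 h.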

In assay [17] the target is Beta-2 adrenergic receptor (Homo sapiens) (UniProt P07550). Kind of assay: Adrenergic beta2 receptor (ADRB2) small molecule antagonists, cell-based qHTS assay (AID 1963592). Also: series mostly up to about 92 µM; nearly all actives have a fitted effect of over 50% in size. Put shortly:
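Assay format: CHO-ADRB2 cells, 18-20hr seeding at 37C/5% CO2, then compound plus 1nM isoproterenol agonist mix for 0.5hr RT. Homogeneous time-resolved fluorescence cAMP detection after 1hr, expressed as 665/615 nm ratio.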

The target of assay [18] is D(2) dopamine receptor (Homo sapiens) (UniProt P14416). Kind of assay: Dopamine D2 receptor (DRD2) small molecule agonists, cell-based qHTS assay (AID 1963594). Also: nearly all actives have a fitted effect of over 35% in size. Summed up:
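HEK293 cells stably expressing human DRD2, pre-treated with PDE inhibitor Ro20-1724 (0.1 mM final) and compound 10 min at room temperature, then stimulated with NKH477 (200nM […]) for 30 min. cAMP read by HTRF (665/620 nm).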

Assay [19] has the same target. As to the kind of experiment: Dopamine D2 receptor (DRD2) small molecule antagonists, cell-based qHTS assay (AID 1963595; active = well fitted inhibition curve with a large enough effect in the signal ratio in the repeat runs, with a control signal flat; the % refers to the signal ratio). Summed up: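 Antagonist mode in DRD2-HEK293 cells: after compound addition with 0.1 mM Ro20-1724, cells received quinpirole (12 nM) and NKH477 (200 nM) for 30 min at room temperature; HTRF cAMP read after 1 h detection.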
For assay [20], the target named is Beta-2 adrenergic receptor (Homo sapiens) (UniProt P07550). As to the kind of experiment: Adrenergic beta2 receptor (ADRB2) small molecule agonists, cell-based qHTS assay (AID 1963593).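 Also: CHO cells stably overexpressing human ADRB2.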 Summed up:
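CHO cells stably over-expressing ADRB2 were plated overnight at 37C, then dosed with compounds plus a stimulation mix containing 100uM IBMX and 25uM Ro-20-1724 for 0.5hr at room temperature. cAMP was measured by HTRF competition, 1hr.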

Sequence of Gonadotropin-releasing hormone receptor (Homo sapiens) (P30968 whole entry, looked up): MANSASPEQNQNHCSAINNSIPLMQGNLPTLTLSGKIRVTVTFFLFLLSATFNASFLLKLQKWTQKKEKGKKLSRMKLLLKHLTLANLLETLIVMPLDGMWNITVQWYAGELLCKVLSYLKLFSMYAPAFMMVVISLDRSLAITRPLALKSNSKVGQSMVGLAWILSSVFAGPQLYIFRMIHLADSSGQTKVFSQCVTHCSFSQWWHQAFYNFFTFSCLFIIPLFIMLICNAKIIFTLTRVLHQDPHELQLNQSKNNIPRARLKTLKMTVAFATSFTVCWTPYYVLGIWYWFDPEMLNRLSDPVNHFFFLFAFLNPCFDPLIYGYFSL
Sequence of Beta-2 adrenergic receptor (Homo sapiens) (P07550 whole entry, looked up): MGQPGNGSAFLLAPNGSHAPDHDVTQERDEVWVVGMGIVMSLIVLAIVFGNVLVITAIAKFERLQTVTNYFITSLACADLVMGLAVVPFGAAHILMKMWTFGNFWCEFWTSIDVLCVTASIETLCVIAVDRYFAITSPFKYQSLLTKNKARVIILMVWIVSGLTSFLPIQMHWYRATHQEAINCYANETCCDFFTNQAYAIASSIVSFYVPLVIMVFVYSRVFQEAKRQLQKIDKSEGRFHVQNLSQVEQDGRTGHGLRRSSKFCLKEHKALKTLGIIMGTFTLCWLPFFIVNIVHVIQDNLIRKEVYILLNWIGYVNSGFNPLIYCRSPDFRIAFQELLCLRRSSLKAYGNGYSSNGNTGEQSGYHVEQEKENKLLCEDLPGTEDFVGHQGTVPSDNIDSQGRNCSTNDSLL
Sequence of 5-hydroxytryptamine receptor 2A (Homo sapiens) (P28223 whole entry, looked up): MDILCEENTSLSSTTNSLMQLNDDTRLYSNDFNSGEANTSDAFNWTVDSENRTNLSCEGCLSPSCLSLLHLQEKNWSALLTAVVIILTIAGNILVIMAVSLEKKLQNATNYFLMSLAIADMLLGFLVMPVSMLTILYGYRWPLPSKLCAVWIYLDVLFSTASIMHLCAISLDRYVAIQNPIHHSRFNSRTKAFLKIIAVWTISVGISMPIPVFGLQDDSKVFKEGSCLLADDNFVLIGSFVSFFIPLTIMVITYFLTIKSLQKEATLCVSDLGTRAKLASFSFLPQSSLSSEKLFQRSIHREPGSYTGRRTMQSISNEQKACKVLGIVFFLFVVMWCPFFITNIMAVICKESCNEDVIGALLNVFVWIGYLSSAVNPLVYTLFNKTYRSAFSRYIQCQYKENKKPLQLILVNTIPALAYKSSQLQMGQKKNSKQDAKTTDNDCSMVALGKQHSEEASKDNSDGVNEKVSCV
Sequence of KiSS-1 receptor (Homo sapiens) (Q969F8 whole entry, looked up): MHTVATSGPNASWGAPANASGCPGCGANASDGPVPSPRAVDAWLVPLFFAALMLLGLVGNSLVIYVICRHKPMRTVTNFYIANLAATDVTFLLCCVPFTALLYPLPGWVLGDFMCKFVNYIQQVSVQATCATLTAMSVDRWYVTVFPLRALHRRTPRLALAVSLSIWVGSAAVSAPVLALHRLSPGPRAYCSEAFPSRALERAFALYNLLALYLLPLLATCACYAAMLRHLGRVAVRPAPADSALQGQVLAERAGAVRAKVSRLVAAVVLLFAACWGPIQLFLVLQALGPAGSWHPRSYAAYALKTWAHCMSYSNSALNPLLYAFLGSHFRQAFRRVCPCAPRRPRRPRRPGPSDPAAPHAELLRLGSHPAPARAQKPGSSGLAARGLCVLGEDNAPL
Sequence of D(2) dopamine receptor (Homo sapiens) (P14416 whole entry, looked up): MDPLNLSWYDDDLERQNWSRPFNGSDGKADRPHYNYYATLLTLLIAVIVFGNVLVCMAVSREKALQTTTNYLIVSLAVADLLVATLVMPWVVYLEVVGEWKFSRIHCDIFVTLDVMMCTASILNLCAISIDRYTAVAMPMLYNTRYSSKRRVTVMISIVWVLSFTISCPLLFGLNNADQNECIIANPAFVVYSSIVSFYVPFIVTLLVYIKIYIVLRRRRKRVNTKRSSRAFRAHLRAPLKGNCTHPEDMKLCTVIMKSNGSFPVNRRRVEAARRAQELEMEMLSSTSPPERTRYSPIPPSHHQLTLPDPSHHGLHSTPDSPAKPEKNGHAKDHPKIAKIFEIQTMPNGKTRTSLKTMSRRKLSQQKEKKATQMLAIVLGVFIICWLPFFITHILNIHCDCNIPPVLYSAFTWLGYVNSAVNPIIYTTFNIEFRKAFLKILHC
Sequence of Muscarinic acetylcholine receptor M1 (Homo sapiens) (P11229 whole entry, looked up): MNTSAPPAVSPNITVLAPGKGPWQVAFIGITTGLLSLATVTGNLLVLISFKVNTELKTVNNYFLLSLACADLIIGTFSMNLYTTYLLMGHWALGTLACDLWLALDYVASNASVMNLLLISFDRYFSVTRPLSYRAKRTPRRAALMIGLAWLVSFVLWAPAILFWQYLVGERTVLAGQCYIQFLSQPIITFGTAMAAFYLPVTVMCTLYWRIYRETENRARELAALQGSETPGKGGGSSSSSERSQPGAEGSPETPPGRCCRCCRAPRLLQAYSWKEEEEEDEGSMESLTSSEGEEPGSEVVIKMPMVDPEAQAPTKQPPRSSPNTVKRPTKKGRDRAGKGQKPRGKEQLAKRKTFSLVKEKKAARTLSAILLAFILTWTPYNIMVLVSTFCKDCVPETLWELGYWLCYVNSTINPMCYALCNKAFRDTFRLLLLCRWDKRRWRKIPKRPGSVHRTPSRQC

On to `CCCCCCCCCCCCCCCC(=O)OC/C=C(C)/C=C/C=C(C)/C=C/C1=C(C)CCCC1(C)C`, for which the Potency entry in [1], in [2], in assay [3], in [4], in [5] and in [6] was “inactive” throughout. Further, the Potency entry in assay [7], in assay [8], in assay [9], in [10], in assay [11] and in [12] was “inactive” each time. Also, the Potency entry in assay [13], in [14], in assay [15], in assay [16], in [17] and in assay [18] was “inactive” in each case. Further, the Potency result in [19] was “inactive”.

For `ClC(Cl)(Cl)c1ccc(C(Cl)(Cl)Cl)cc1`, the Potency result in [1], in [2], in assay [3], in assay [4], in assay [5] and in assay [6] was “inactive” throughout. The Potency result in assay [7], in assay [8], in [9], in assay [10], in [11] and in assay [12] was “inactive” throughout. The Potency result in assay [13], in assay [14], in [15], in [16], in assay [17] and in [18] was “inactive” throughout.

On to `CC(C)C=O`, for which the Potency result in assay [1], in [2], in assay [3], in [4], in assay [5] and in assay [6] was “inactive” in each case. For the same molecule, the Potency result in assay [7], in assay [8], in assay [9], in assay [10], in [11] and in [12] was “inactive” in each case. Also, the Potency result in assay [13], in assay [14], in [15], in [16], in assay [17] and in assay [20] was “inactive” throughout. Besides, the Potency entry in assay [19] was “inactive”.

For `CCC(C)(CN(C)C)OC(=O)c1ccccc1` (stereo not drawn), the Potency entry in assay [1], in assay [2], in assay [3], in assay [4], in [5] and in [6] was “inactive” in each case. Also, the Potency entry in assay [7], in assay [8], in [9], in [10], in assay [11] and in assay [12] was “inactive” in each case. In addition, the Potency result in assay [13], in assay [14], in assay [15], in assay [16], in [17] and in assay [20] was “inactive” throughout. Besides, the Potency result in assay [19] is “inactive”.

On to `CCc1c(C)cc(N)c(CC)c1N`, for which the Potency result in assay [1], in assay [2], in assay [3], in assay [4], in assay [5] and in [6] was “inactive” each time. Moreover, the Potency entry in assay [7], in assay [8], in assay [9], in assay [10], in assay [11] and in assay [12] was “inactive” throughout. In addition, the Potency result in assay [13], in [14], in assay [15], in assay [16], in assay [18] and in [19] was “inactive” throughout.

Regarding `CN1CCCN=C1/C=C/c1cccs1`, the Potency entry in [1], in assay [2], in assay [3], in assay [4], in assay [5] and in [6] was “inactive” throughout. Further, the Potency result in [7], in assay [8], in [9], in [10], in assay [11] and in assay [12] was “inactive” in each case. Also, the Potency entry in [13], in [14], in [15], in assay [16], in assay [17] and in [20] was “inactive” in each case. For the same molecule, the Potency result in assay [18] and in [19] was “inactive” in each case.

On to `Nc1ccccn1`, for which the Potency entry in assay [1], in [2], in assay [3], in [4], in assay [5] and in [6] was “inactive” each time. The Potency result in [7], in [8], in [9], in assay [10], in assay [12] and in assay [13] was “inactive” in each case. The Potency result in assay [14], in assay [17], in assay [18] and in [19] was “inactive” throughout. For the same molecule, the Potency in assay [11] is 31.8 nM (active).

On to `CCC(C)O` (stereo not drawn), for which the Potency result in assay [1], in [2], in assay [3], in assay [4], in assay [5] and in [6] was “inactive” throughout. Besides, the Potency entry in assay [7], in [8], in [9], in [10], in [11] and in [12] was “inactive” throughout. In addition, the Potency result in assay [13], in assay [15], in assay [17], in assay [20], in [18] and in assay [19] was “inactive” in each case.
